Screening data (PubChem)
NF-kB expr up = NF-kB expression increase, human neuronal cells | NF-kB reporter expression; hits give high values | fold change at 12.5 µM | 190,000 tested, 1.6% active; in the data active = fold change above about 3.3
hcDAF-12 act = H. contortus DAF-12 activation, primary screen | activation, % at 6.8 µM | 370,000 tested, 1.4% active | AID 652067 | HEK293 hcDAF-12 lit1-tk-luc reporter, luminescence; 0% DMSO, 100% Δ7-dafachronic acid;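 active = activation above the mean of all tested compounds plus 3 SD, cut at about 5.5% in these data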;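 note: 100% = response to 3 µM Δ7-dafachronic acid high control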
APP 5'UTR act = activates APP 5'UTR luciferase reporter; AID 1276; 190,000 tested, 1% active; SH-SY5Y APP 5'UTR luciferase reporter, luminescence; zero percent = DMSO vehicle wells; activation, % at 2 µM;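 active = activation above a set limit, based on mean plus 3 SD of controls, cut at about 140% in these data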
ssDAF-12 act = S. stercoralis DAF-12 activation, primary screen; HEK293 ssDAF-12/GRIP1 lit1-tk-luc reporter, luminescence; % of 3 µM dafachronic acid response; activation, % at 6.8 µM; 370,000 tested, 1% active;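 active = activation above the mean over all tested compounds plus 3 SD, cut at about 0.9% in these data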;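 note: 0% = DMSO-only wells and 100% = 3 µM delta7-dafachronic acid wells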
hgDAF12 agonist = hgDAF-12 agonism, primary luciferase screen. HEK293 GAL4-hgDAF12 UAS-luciferase reporter, agonist luminescence; normalized to butyrate control. activation, % at 6.8 µM. 370,000 tested, 1.8% active;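 active = activation above a cutoff set at the mean of all screened compounds plus 3 SD, cut at about 10% in these data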;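 note: 0% = DMSO wells and 100% = sodium butyrate wells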
LXR ag = counter-screen for hcDAF-12 agonists: agonists of human LXR-beta | activation, % at 6.8 µM | HEK293 Gal4-LXR tk-luc reporter, luminescence, 24 h; normalized: DMSO 0%, positive control 100% | AID 743027 | shares compounds with hcDAF-12 act | 3,400 tested, under 10 active;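 active = mean percent activation of the reporter above a cutoff set as the average over tested compounds plus their standard deviation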
Target sequence (P55055 whole entry, looked up, the tested form may be a part): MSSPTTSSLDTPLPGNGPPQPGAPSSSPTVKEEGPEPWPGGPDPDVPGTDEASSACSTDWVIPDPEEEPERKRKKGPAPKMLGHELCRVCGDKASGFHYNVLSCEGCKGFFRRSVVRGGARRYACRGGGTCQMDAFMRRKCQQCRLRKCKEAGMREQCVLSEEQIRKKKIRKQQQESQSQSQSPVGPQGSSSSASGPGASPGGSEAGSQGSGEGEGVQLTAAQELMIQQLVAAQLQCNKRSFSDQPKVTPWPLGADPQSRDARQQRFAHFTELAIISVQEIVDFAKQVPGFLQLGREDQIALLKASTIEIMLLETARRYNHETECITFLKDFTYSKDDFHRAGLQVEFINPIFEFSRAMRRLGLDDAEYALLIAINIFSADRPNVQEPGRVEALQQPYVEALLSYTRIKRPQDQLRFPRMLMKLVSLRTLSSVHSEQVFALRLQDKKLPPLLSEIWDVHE
hcDAF12 conf = hcDAF-12 agonism, confirmation assay; activation, % at 6.8 µM; HEK293 hcDAF-12 lit1-tk-luc reporter, luminescence; % of Δ7-dafachronic acid response; shares compounds with hcDAF-12 act; 3,400 tested, 61% active;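 active = mean activation across triplicate tests above the threshold derived from the earlier primary screen, cut at about 5.5% in these data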;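 note: 0% = DMSO only wells and 100% = 3 µM Δ7-dafachronic acid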
hgDAF12 conf = hgDAF-12 agonism, confirmation assay | shares compounds with hgDAF12 agonist | 3,300 tested, 80% active | activation, % at 6.8 µM | HEK293 GAL4-hgDAF12 luciferase reporter, agonist mode; percent of butyrate response | AID 743050;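 active = mean activation over triplicate wells above the hit cutoff derived from the earlier primary screen, cut at about 11% in these data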;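 note: 0% = DMSO low control and 100% = 2 mM sodium butyrate high control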
LXRb DAF12 ctr = LXR-beta agonism as DAF-12 counter-screen. shares compounds with hgDAF12 agonist. HEK293 Gal4-LXR luciferase reporter, 24 h. activation, % at 6.8 µM. 3,300 tested, under 10 active. AID 743051;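 active = mean activation of the triplicate above a set limit carried over from the primary screen, none filed active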
An asterisk follows results filed as active; . = not tested or not shown. This is a sample that favours compounds with a hit; in the whole collection about 3.4% have one here.

SMILES	NF-kB expr up	hcDAF-12 act	APP 5'UTR act	ssDAF-12 act	hgDAF12 agonist	LXR ag	hcDAF12 conf	others
O=C(OCC(=O)N1CCc2ccccc21)c1ccccc1[N+](=O)[O-]	.	7.5*	.	2.6*	18*	1	8.4*	hgDAF12 conf=17*;LXRb DAF12 ctr=1
COc1cc(/C=N/NC(=S)Nc2cccc(C(=O)O)c2)ccc1O	1.2	0	-12	-1	9	.	.
O=C(Nn1cnc2ccccc2c1=O)c1ccccc1Cl	1.4	0	1	-1	2	.	.
O=C(c1cccs1)n1ccc2ccc(-c3ccc4ccn(C(=O)c5cccs5)c4c3)cc21	.	4	.	0	0	.	.
CC1=CC(c2ccccc2)=Nc2ccc(C)cc2N1	5.4*	13*	182*	3.5*	19*	2	9.6*	hgDAF12 conf=19*;LXRb DAF12 ctr=1
Cc1ccc(NC(=O)c2ccc(Cl)nc2)cc1	2.2	8.7*	-3	1.4*	14*	0	8.2*	hgDAF12 conf=9;LXRb DAF12 ctr=0
Cc1ccc(-c2noc(-c3c(C)noc3C)n2)cc1	.	0	.	0	3	.	.
S=C(Nc1ccc(Cl)cc1)c1nc2ccccc2[nH]1	2.5	7.3*	.	0	18*	1	6.5*	hgDAF12 conf=16*;LXRb DAF12 ctr=1
CN(C)CCCN(C(=O)/C=C/c1cccs1)c1nc2ccc(F)cc2s1	2.9	-1	31	-1	-4	.	.
Cc1cccc(Nc2n[nH]c(C)c2[N+](=O)[O-])c1	3.7*	6.8*	101	0	14*	1	5.8*	hgDAF12 conf=14*;LXRb DAF12 ctr=1
Cc1ccc(Nc2nc(-c3ccncc3)cs2)cc1	2.9	8.9*	129	2.4*	16*	1	7.2*	hgDAF12 conf=19*;LXRb DAF12 ctr=1
COCCNC(=O)[C@]1(C#N)CC(=O)N(C)[C@@H]1c1ccccc1	.	-1	.	-1	5	.	.
Cc1cccc(-n2c(C)cc(C=C3C(=O)c4ccccc4C3=O)c2C)c1	0.71	1	6	-1	0	.	.
COC(=O)C(Cc1c[nH]c2ccccc12)NC(=O)C(C)C (configuration not stated)	1.1	1	-7	-1	-1	.	.
CCCn1c(=O)c(C(=O)NCCc2ccccc2)c(O)c2ccccc21	.	1	.	-1	0	.	.
O=C(Nc1nc2ccccc2s1)c1ccc(F)cc1	9*	7.8*	173*	1.8*	16*	2	8.8*	hgDAF12 conf=20*;LXRb DAF12 ctr=1
O=C(NC1CCCCC1)c1ccc(-c2ccccc2[N+](=O)[O-])o1	.	7.9*	.	1.1*	15*	1	7.3*	hgDAF12 conf=14*;LXRb DAF12 ctr=1
Cc1ccc2oc(-c3ccc(C)c(NC(=S)NC(=O)c4cccs4)c3)nc2c1	3.4*	11*	222*	2.6*	14*	1	8.9*	hgDAF12 conf=14*;LXRb DAF12 ctr=1
Cn1c(=O)c(C(=O)Nc2ccccn2)c(O)c2ccccc21	4.5*	14*	3	3.0*	17*	2	18*	hgDAF12 conf=24*;LXRb DAF12 ctr=1
COc1cccc(/C=N/Nc2ccc([N+](=O)[O-])cc2)c1O	.	7.3*	.	1	25*	2	7.2*	hgDAF12 conf=21*;LXRb DAF12 ctr=1
O=C(Nc1ccc2c(c1)OCO2)c1noc2c1CCCC2	.	8.1*	.	1	15*	2	8.5*	hgDAF12 conf=16*;LXRb DAF12 ctr=1
CC(COc1ccc(S(C)(=O)=O)cc1)CN1CCC(C(O)(c2ccccc2)c2ccccc2)CC1 (configuration not stated)	.	-1	.	-2	0	.	.
O=C1CCc2cc(S(=O)(=O)N3CCN(Cc4cccc5c4OCO5)CC3)ccc2N1	.	-2	.	-1	-6	.	.
Cc1ccc(-c2nc3ccsc3c(=O)[nH]2)cc1	2.4	12*	198*	1.4*	22*	1	14*	hgDAF12 conf=15*;LXRb DAF12 ctr=1
CCC(C)C(=O)Nc1nc(C)c(-c2csc(Nc3ccccc3OC)n2)s1 (configuration not stated)	0.77	0	14	-1	1	.	.
SMILES	NF-kB expr up	hcDAF-12 act	APP 5'UTR act	ssDAF-12 act	hgDAF12 agonist	LXR ag	hcDAF12 conf	others
Oc1ccccc1-c1cc(C(F)(F)C(F)F)[nH]n1	1.5	-1	26	-2	2	.	.
CC1(C)CC(=O)C=C(Nc2ccccc2NC(=O)c2cc(F)cc(F)c2)C1	.	-4	.	-1	3	.	.
COc1ccc(C2C(C(=O)N3CCN(c4ccccc4C)CC3)CC(=O)N2c2ccc(OC)cc2)cc1 (configuration not stated)	.	-4	.	-2	-6	.	.
CS(=O)(=O)c1nc(-c2ccc(Br)cc2)cs1	.	0	.	-2	-6	.	.
COC(=O)[C@]12C[C@H](CC(=O)N3CCC(c4ccccc4)CC3)C(=O)N(Cc3cccc4ccccc34)C1=C[C@H](C1CCCC1)O[C@@H]2C	.	1	.	-1	4	.	.
Cc1ccc2c(c1)C(=O)CC(c1ccccc1)S2 (configuration not stated)	.	7.7*	.	1.5*	20*	2	6.5*	hgDAF12 conf=19*;LXRb DAF12 ctr=1
O/C(=C\c1ccc2ccccc2n1)c1ccc(O)cc1O	8.1*	8.9*	158*	1.4*	24*	2	10*	hgDAF12 conf=22*;LXRb DAF12 ctr=1
CSc1ccccc1NC(=O)c1ccc([N+](=O)[O-])cc1	1	-2	6	0	1	.	.
N#CCC[C@@H]1CC[C@]2(CCCN(Cc3ccc(Cl)cc3)C2)O1	.	1	.	-1	0	.	.
Cc1ccc(CNC(=O)CCS(=O)(=O)c2cc3c(cc2Br)CCN3C(=O)C2CC2)o1	.	0	.	-1	3	.	.
O=C(c1cc(F)ccc1F)N(Cc1ccccn1)CC1CCCO1 (configuration not stated)	.	-1	.	-2	1	.	.
Brc1c(CSc2nc3ccccc3s2)nc2ncccn12	4.5*	1	68	0	16*	.	.	hgDAF12 conf=12*;LXRb DAF12 ctr=1
CC(=O)CC[C@@H]1CC[C@]2(CCCN(C(=O)c3ccno3)C2)O1	.	-1	.	0	-1	.	.
O=C(Nc1ccc(F)cc1)OCCN1CCCC12CCC(c1ccccc1)CC2 (configuration not stated)	.	-1	.	-2	-1	.	.
CC(=O)N(C)c1ccc(N=Nc2c(C)[nH]n(C(N)=S)c2=O)cc1	4.5*	6.5*	139*	0	16*	.	.	hgDAF12 conf=17*;LXRb DAF12 ctr=1
Brc1cccc(-c2n[nH]c(-c3ccccc3)n2)c1	3.9*	12*	132	1.8*	14*	1	9.6*	hgDAF12 conf=21*;LXRb DAF12 ctr=1
COc1ccc(CCNC(=O)Cc2nn(C)c(=O)c3ccccc23)cc1OC	0.89	-2	5	-1	-2	.	.
